Reference: PubChem BioAssay (NCI)
“And” between values parts separate entries of the source, which are not always exact repeats. Equal entries are not always repeated. This is part of a sample that, as a whole, favours compounds with a hit. Of some 83,000 tested, about 20% had one in any assay.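 96-well plates, one dose, 48 hours. Percent growth reported; active if below 10.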 The source made the active and inactive calls.

Columns and labels:
Assay in all cases: NCI-60 one-dose screen, 48 h (100 = growth as untreated, 0 = no growth, -100 = all killed)
[1] = test system: HCT-15 colon; conditions: 10 µM
[2] = test system: SNB-75 CNS; conditions: 10 µM
[3] = test system: SNB-19 CNS; conditions: 10 µM
[4] = test system: U251 CNS; conditions: 10 µM
[5] = test system: PC-3 prostate; conditions: 10 µM
[6] = test system: SK-MEL-5 melanoma; conditions: 10 µM
[7] = test system: UACC-62 melanoma
[8] = test system: LOX IMVI melanoma; conditions: 10 µM
[9] = test system: SN12C renal; conditions: 10 µM
[10] = test system: UO-31 renal; conditions: 10 µM
[11] = test system: ACHN renal; conditions: 10 µM
[12] = test system: CAKI-1 renal; conditions: 10 µM
[13] = test system: A498 renal; conditions: 10 µM
[14] = test system: CCRF-CEM leukemia; conditions: 10 µM
[15] = test system: MOLT-4 leukemia; conditions: 10 µM unless noted
[16] = test system: SR leukemia; conditions: 10 µM
[17] = test system: EKVX NSCLC; conditions: 10 µM
[18] = test system: TK-10 renal

## ClCCn1c(CCl)nc2ccc(Cl)cc21
[1]
  growth: -31.5% (active)
[2]
  growth: 20.7% (inactive)
[3]
  growth: 47.9% (inactive)
[4]
  growth: -67.2% (active)
[5]
  growth: -63.9% (active)
[6]
  growth: -94.9% (active)
[7]; 10 µM
  growth: -79.6% (active)
[8]
  growth: 2.97% (active)
[9]
  growth: -47% (active)
[10]
  growth: -82.6% (active)
[11]
  growth: -68.8% (active)
[12]
  growth: -28.5% (active)
[13]
  growth: 1.48% (active)
[14]
  growth: -46.8% (active)
[15]
  growth: -52.7% (active)
[16]
  growth: -32.4% (active)

## Cc1cc(Cl)ccc1NC(=O)/C(Cl)=C1/Sc2ccccc2NC1=O
[1]
  growth: 88.2% (inactive)
[2]
  growth: 70.8% (inactive)
[3]
  growth: 94% (inactive)
[4]
  growth: 94.7% (inactive)
[5]
  growth: 78% (inactive)
[6]
  growth: 90% (inactive)
[7]; 10 µM
  growth: 74% (inactive)
[8]
  growth: 73.6% (inactive)
[17]
  growth: 70.4% (inactive)
[9]
  growth: 106% (inactive)
[10]
  growth: 76.4% (inactive)
[11]
  growth: 85.4% (inactive)
[12]
  growth: 60.8% (inactive)
[13]
  growth: 131% (inactive)
[14]
  growth: 76.5% (inactive)
[15]
  growth: 83.5% (inactive)
[16]
  growth: 100% (inactive)

## COc1cc(N)ccc1Nc1c2ccccc2nc2ccccc12
[1]
  growth: -10.1% (active)
[2]
  growth: 91% (inactive)
[3]
  growth: 99.7% (inactive)
[5]
  growth: 59% (inactive)
[6]
  growth: 85% (inactive)
[7]; 10 µM
  growth: 89.6% (inactive)
[8]
  growth: -23.6% (active)
[9]
  growth: 81% (inactive)
[10]
  growth: 50.6% (inactive)
[11]
  growth: 88.6% (inactive)
[12]
  growth: 70.5% (inactive)
[13]
  growth: 87.3% (inactive)
[15]
  growth: 2.72% (active)
[16]
  growth: 10.1% (inactive)

## S=C1SCN(CCc2ccccc2)CN1CCc1ccccc1
[1]
  growth: 95.1% (inactive)
[2]
  growth: 87.5% (inactive)
[3]
  growth: 105% (inactive)
[4]
  growth: 91.3% (inactive)
[5]
  growth: 93.6% (inactive)
[6]
  growth: 89% (inactive)
[7]; 10 µM
  growth: 94.9% (inactive)
[8]
  growth: 90.9% (inactive)
[17]
  growth: 109% (inactive)
[9]
  growth: 101% (inactive)
[10]
  growth: 70.6% (inactive)
[11]
  growth: 110% (inactive)
[12]
  growth: 90.5% (inactive)
[14]
  growth: 57.3% (inactive)
[15]
  growth: 76.8% (inactive)
[16]
  growth: 61.2% (inactive)

## O=C1C=CC(=O)N1c1ccc(N2C(=O)C=CC2=O)cc1
[1]
  growth: 91.4% (inactive)
[2]
  growth: 95.6% (inactive)
[4]
  growth: 101% (inactive)
[5]
  growth: 112% (inactive)
[6]
  growth: 103% (inactive)
[7]; 10 µM
  growth: 96.5% (inactive)
[8]
  growth: 85% (inactive)
[17]
  growth: 90.8% (inactive)
[9]
  growth: 102% (inactive)
[10]
  growth: 76.7% (inactive)
[11]
  growth: 92.2% (inactive)
[12]
  growth: 69.9% (inactive)
[13]
  growth: 149% (inactive)
[14]
  growth: 15.9% (inactive)
[15]
  growth: -9.11% (active)
[16]
  growth: 0.0539% (active)

## COc1cccc(C(c2cc3c(cc2O)OCO3)N2CCOCC2)c1OC (stereo not given)
[1]
  growth: 97.4% (inactive)
[2]
  growth: 91.2% (inactive)
[3]
  growth: 98.5% (inactive)
[4]
  growth: 101% (inactive)
[5]
  growth: 95.7% (inactive)
[6]
  growth: 99.1% (inactive)
[7]; 10 µM
  growth: 95.3% (inactive)
[8]
  growth: 97.3% (inactive)
[17]
  growth: 97.7% (inactive)
[9]
  growth: 97.8% (inactive)
[10]
  growth: 88.7% (inactive)
[11]
  growth: 103% (inactive)
[12]
  growth: 94.7% (inactive)
[13]
  growth: 75.3% (inactive)
[14]
  growth: 97.1% (inactive)
[15]
  growth: 96% (inactive)
[16]
  growth: 89.5% (inactive)

## C=C1N(C)c2ccc(Cl)cc2C1(C)C
[1]
  growth: 106% (inactive)
[2]
  growth: 62% (inactive)
[3]
  growth: 55.1% (inactive)
[4]
  growth: 22.8% (inactive)
[5]
  growth: 32.9% (inactive)
[6]
  growth: 90.5% (inactive)
[7]; 10 µM
  growth: 69.5% (inactive)
[8]
  growth: 51.9% (inactive)
[17]
  growth: 25.2% (inactive)
[9]
  growth: 54.8% (inactive)
[10]
  growth: 78.5% (inactive)
[11]
  growth: 94.9% (inactive)
[13]
  growth: 84.1% (inactive)
[14]
  growth: 42.2% (inactive)
[15]
  growth: 35.8% (inactive)

## N#CC(=S)Nc1cccc(Cl)c1
[7]; 100 µM
  growth: 1.5% (active) and -86.8% (active)
[18]; 100 µM
  growth: 5.57% (active) and -9.55% (active)

## O=C1C(Cl)=C(Cl)C(Cl)(Cl)C(Cl)C1(Cl)Cl (stereo not given)
[1]
  growth: 91.3% (inactive)
[2]
  growth: 88.9% (inactive)
[3]
  growth: 108% (inactive)
[4]
  growth: 103% (inactive)
[5]
  growth: 101% (inactive)
[6]
  growth: 106% (inactive)
[7]; 10 µM
  growth: 98.7% (inactive)
[8]
  growth: 96.2% (inactive)
[17]
  growth: 105% (inactive)
[9]
  growth: 88.5% (inactive)
[10]
  growth: 84.5% (inactive)
[11]
  growth: 100% (inactive)
[12]
  growth: 99% (inactive)
[13]
  growth: 115% (inactive)
[14]
  growth: 94.9% (inactive)
[15]
  growth: 94.8% (inactive)
[16]
  growth: 90.2% (inactive)

## N#CC(=C1C=CC(=NO)C=C1)c1ccccc1
[1]
  growth: 9.7% (active)
[2]
  growth: -1.66% (active)
[3]
  growth: 59.6% (inactive)
[4]
  growth: 9.88% (active)
[5]
  growth: 3.44% (active)
[6]
  growth: 2.56% (active)
[8]
  growth: -6.53% (active)
[17]
  growth: 55.1% (inactive)
[9]
  growth: 10.3% (inactive)
[10]
  growth: 48.4% (inactive)
[11]
  growth: 9.06% (active)
[12]
  growth: 52.3% (inactive)
[13]
  growth: 48% (inactive)
[14]
  growth: 3.4% (active)
[15]
  growth: 19.2% (inactive)
[16]
  growth: -17.5% (active)

## Cc1cc(N=C2C=CC(=[N+](C)C)C=C2)c(N)cc1N
[1]
  growth: 109% (inactive)
[2]
  growth: 102% (inactive)
[3]
  growth: 87.3% (inactive)
[4]
  growth: 93.2% (inactive)
[6]
  growth: 90% (inactive)
[7]; 10 µM
  growth: 89.8% (inactive)
[8]
  growth: 79% (inactive)
[17]
  growth: 85.4% (inactive)
[9]
  growth: 88.7% (inactive)
[10]
  growth: 71.5% (inactive)
[11]
  growth: 91% (inactive)
[12]
  growth: 92.8% (inactive)
[13]
  growth: 75.7% (inactive)
[14]
  growth: 89.3% (inactive)
[15]
  growth: 91.3% (inactive)

## COc1ccc(N)c2c1C(=O)c1ccccc1C2=O
[1]
  growth: 87.1% (inactive)
[2]
  growth: 95.6% (inactive)
[3]
  growth: 101% (inactive)
[4]
  growth: 97.9% (inactive)
[5]
  growth: 89.6% (inactive)
[7]; 10 µM
  growth: 94.3% (inactive)
[8]
  growth: 104% (inactive)
[17]
  growth: 106% (inactive)
[9]
  growth: 93.9% (inactive)
[10]
  growth: 68.5% (inactive)
[18]; 10 µM
  growth: 102% (inactive)
[11]
  growth: 96.9% (inactive)
[12]
  growth: 74% (inactive)
[13]
  growth: 93.4% (inactive)
[14]
  growth: 89.9% (inactive)
[15]
  growth: 67% (inactive)

## Cn1c2nc3ccccc3c-2nc2ccccc21
[1]
  growth: 94.9% (inactive) and 85.2% (inactive)
[2]
  growth: 101% (inactive) and 81.1% (inactive)
[3]
  growth: 88.8% (inactive) and 82.8% (inactive)
[4]
  growth: 91.4% (inactive) and 90.2% (inactive)
[5]
  growth: 95.4% (inactive) and 99.7% (inactive)
[6]
  growth: 82.5% (inactive) and 65.6% (inactive)
[7]; 10 µM
  growth: 87.4% (inactive) and 91.2% (inactive)
[8]
  growth: 99.5% (inactive) and 86.1% (inactive)
[17]
  growth: 81.2% (inactive)
[9]
  growth: 95% (inactive) and 87.7% (inactive)
[10]
  growth: 71.9% (inactive) and 48.3% (inactive)
[11]
  growth: 94.4% (inactive) and 79.1% (inactive)
[12]
  growth: 73.9% (inactive) and 93.6% (inactive)
[13]
  growth: 45.9% (inactive) and 80.3% (inactive)
[14]
  growth: 95.8% (inactive) and -21.8% (active)
[15]
  growth: 97.9% (inactive) and 96.7% (inactive)
[16]
  growth: 83.5% (inactive) and 91.1% (inactive)

## CC[C@@]1(OC(=O)CN(C)C)C(=O)OCc2c1cc1n(c2=O)Cc2cc3c(N)cccc3nc2-1
[1]
  growth: 6.43% (active)
[2]
  growth: -10.5% (active)
[3]
  growth: 11.2% (inactive)
[4]
  growth: 3.98% (active)
[5]
  growth: 18% (inactive)
[7]; 10 µM
  growth: -77.8% (active)
[8]
  growth: -39.3% (active)
[17]
  growth: 18.2% (inactive)
[9]
  growth: 7.95% (active)
[10]
  growth: -50.8% (active)
[11]
  growth: -49% (active)
[12]
  growth: -20.1% (active)
[13]
  growth: -56.6% (active)
[14]
  growth: 5.31% (active)
[15]
  growth: -0.423% (active)
[16]
  growth: -3.07% (active)
